Measured values from PMC4552634, “A New Set of Chemical Starting Points with Plasmodium falciparum Transmission-Blocking Potential for Antimalarial Drug Discovery” (PLoS ONE, 2015).
Out of some 13,000 compounds screened, about 3,200 (25%) showed an effect of 50% or more. This is one part of the list.

What follows are compounds tested on P. falciparum stage V gametocytes. Conditions: 48 h, 5 µM; inhibitor.
Set-up: BacTiter-Glo ATP luminescence viability of purified stage V gametocytes in 384-well plates, per cent inhibition versus DMSO

Row | Structure (SMILES) | % Inhibition [%]
1 | CN1CCN(Cc2ccc(-c3cc4nccc(Nc5ccc(Oc6ccccc6)cc5)c4cc3Cl)o2)CC1 [TCMDC-138463] | 37.01
2 | COc1cccc(C(=O)C2CC2CN2CC=C(c3c[nH]c4cccc(Br)c34)CC2)c1 (centres unmarked) [TCMDC-136773] | -17.42
3 | CN(C)CCn1cc(C(=O)c2cc(Cl)ccc2O)cc1-c1nc2ccccc2c(=O)[nH]1 [TCMDC-125021] | -20.22
4 | CCOc1ccc(C(Cc2ccccc2)NC(=O)c2cccnc2)cc1OCC (stereo not drawn) [TCMDC-124519] | 50.66
5 | Cn1c(-c2ccccc2)cc2c3c(=O)cc(C(F)(F)F)[nH]c3ccc21 [TCMDC-123876] | 31.04
6 | Cc1cccc2nc(-c3ccc(-c4cccc(CNCc5ccccc5)c4)s3)[nH]c12.O=C(O)C(F)(F)F [TCMDC-132703] | -30.5
7 | O=c1cc(NCCCNCc2ccc(C(F)(F)F)cc2F)[nH]c2ccccc12 [TCMDC-139427] | 7.285
8 | N#Cc1c(-c2ccccc2)cn2c1[nH]c(=O)c1ccccc12 [TCMDC-124997] | 14.43
9 | COc1ccc(Nc2ncc3c(-c4ccc(NC(=O)c5cccc(C(F)(F)F)c5)cc4)c[nH]c3n2)cc1OC [TCMDC-138863] | -42.22
10 | CN1CCN(c2ccnc3ccc(NC(=O)Nc4ccc5c(c4)CCCC5=O)cc23)CC1 [TCMDC-139261] | -6.438
11 | O=C(/C=C/c1ccc(Cl)c(Cl)c1)N1CCC(CCN2CCC(c3c[nH]c4cnccc34)CC2)CC1 [TCMDC-140136] | 111.3
12 | CCCCCc1cnc2nc(N)nc(N)c2c1 [TCMDC-137922] | -4.326
13 | COc1ccc(-c2ccc(CNCc3ccccc3)cc2)cc1S(=O)(=O)NCCN1CCCC1 [TCMDC-132230] | 103.5
14 | O=C(Nc1ccc(S(=O)(=O)N2CCCC2)cc1)c1cc(-c2cccnc2)nc2ccc(Cl)cc12 [TCMDC-124359] | -22.21
15 | COc1ccc(NC(=O)Nc2cccc(-c3ccncc3)c2)cc1N1CCN(C)CC1 [TCMDC-139111] | 12.5
16 | COc1ccc2nc(C)cc(NN=Cc3ccccc3)c2c1 [TCMDC-123830] | 2.081
17 | Cc1cccc2nc(-c3ccc(-c4cccc(CNCCCNS(C)(=O)=O)c4)s3)[nH]c12.O=C(O)C(F)(F)F [TCMDC-133078] | -8.111
18 | O=C(Nc1ccncc1)c1cc(C(=O)Nc2ccncc2)cc([N+](=O)[O-])c1 [TCMDC-125671] | 89.24
19 | CC12CN3CC(C)(CN(C1)C3c1cc(Br)ccc1O)C2O (centres unmarked) [TCMDC-123838] | -31.33
20 | CC(C)c1sc(N2CCCCC2)nc1C(=O)Nc1ccc(F)cc1C(F)(F)F [TCMDC-134299] | -21.66
21 | COc1nc2c(CCN3CCC(NCc4ccc5c(c4)NC(=O)CO5)CC3)c(Cl)cnc2cc1F [TCMDC-135767] | 23.61
22 | COc1cc(C=CC(=O)N2CCN(Cc3cccc(C)c3)CC2)ccc1OCc1c(C)noc1C [TCMDC-125249] | 23.84
23 | CCOc1cc(C(=O)Nc2ccc3nc(N4CCCCC4)cc(C)c3c2)cc(OCC)c1OCC [TCMDC-125449] | -1.386
24 | O=C(NC1CCCCCC1)C1CCCN(C(=O)c2ccc(O)c(-c3ccc(Cl)c(Cl)c3)c2)C1 (centres unmarked) [TCMDC-140888] | 23.53

Row | Structure (SMILES) | % Inhibition [%]
25 | O=C(Nc1ccc2c(c1)CCC2)c1cnc(N2CCN(c3ccncc3)CC2)c(Cl)c1 [TCMDC-134596] | 8.854
26 | CCCOc1ccc(-c2nonc2NC(=O)c2ccccc2OC)cc1OCCC [TCMDC-124766] | 53.56
27 | CN(C)Cc1cccc(-c2cc3c(-c4cnn(C)c4)c(Cl)cnc3[nH]2)c1 [TCMDC-134147] | -89.46
28 | O=C(Nc1ccon1)c1cc(-c2cccnc2)nc2ccc(Br)cc12 [TCMDC-125217] | -5.67
29 | COc1ccc(Nc2nccc(N3CCC(NC(=O)Nc4cccc(C(C)=O)c4)C3)n2)cc1 (stereo not drawn) [TCMDC-133610] | -16.63
30 | OC(c1ccccc1)C1CN(CCC2CC3CCC2C3)CCC1(O)c1ccccc1 (centres unmarked) [TCMDC-131996] | -67.18
31 | Cc1[nH]c(C)c(-c2ccc(Oc3ccc(C(F)(F)F)cc3)cc2)c(=O)c1Br [TCMDC-137406] | 68.39
32 | C=CCOC(=O)N1CCC(CNCc2cccc(-c3cccc(-c4nc5cc(F)ccc5[nH]4)c3)c2)C1.O=C(O)C(F)(F)F (centres unmarked) [TCMDC-133045] | -22.96
33 | CC(C)=CCN1CCC(C(=O)Nc2ccc(-c3nc4ccccc4[nH]3)cc2)CC1 [TCMDC-124613] | -52.31
34 | CCN(CC)S(=O)(=O)c1cc(-c2ccc(=O)n(CC(=O)c3ccc(C)cc3)n2)ccc1C [TCMDC-124707] | -20.12
35 | COc1cccc(CN2CCN(C(c3ccccc3)c3ccccc3)CC2)c1O [TCMDC-125556] | -14.13
36 | Cc1cc(N[C@@H](Cc2ccccc2)C(=O)NCc2cccs2)nc(NCCc2cccnc2)n1 [TCMDC-134819] | 56.43
37 | O=C(Cn1c(SCc2cccc(F)c2F)cc(=O)c2ccccc21)N(Cc1ccc(-c2ccc(C(F)(F)F)cc2)cc1)C1CCN(CCO)CC1 [TCMDC-141705] | 107.3
38 | CC(C)C[C@H](NC(=O)c1cc2ccccc2s1)C(=O)N[C@H]1CCN(Cc2ccc(OC3CCN(C)C3)c(Cl)c2)C1 (stereo partly drawn) [TCMDC-140293] | 19.83
39 | O=C(Nc1ccc(-c2nc3ccccc3[nH]2)cc1)c1ccc(S(=O)(=O)N2CCc3ccccc32)cc1 [TCMDC-125713] | -13.88
40 | COc1cc(F)c2ncc(F)c(CCN3C[C@H](CNCc4ccc5c(n4)NC(=O)CS5)[C@H](O)C3)c2c1 [TCMDC-136333] | 73.35
41 | Cc1cccc(Nc2nccc(Nc3cccc(C(=O)NCCN4CCOCC4)c3)n2)c1 [TCMDC-124774] | -4.453
42 | Clc1ccc(-c2cc(-c3csc(Nc4ccncc4)n3)on2)cc1 [TCMDC-135160] | -12.1
43 | Cc1cc(C(=O)NC2CCN(CC3(c4ccc(Cl)cc4)CCC3)CC2)on1 [TCMDC-124833] | 85.33
44 | Cc1ccc(S(=O)(=O)N2CCN(C(=O)c3cc(-c4cccs4)[nH]n3)CC2)c(C)c1 [TCMDC-124700] | 26.64
45 | C[C@@H](Nc1nc(NCc2ccccc2)c2sccc2n1)c1ccccc1 [TCMDC-136500] | -1.002
46 | O=C(CNCC1CCCCC1)Nc1cc(C(F)(F)F)ccc1Cl [TCMDC-124505] | 6.087
47 | CCOc1cccc2nc(NCCCNCc3ccc(Cl)c(Cl)c3)cc(NCCCNCc3ccc(Cl)c(Cl)c3)c12 [TCMDC-139413] | 102.1
